The campaign covered roughly 190,000 compounds. About 80 (0.04%) were called active. Cut-off read from the data, not from the text of the source: active = inhibition above about 40%. A selection follows.
Each compound was assayed against Bcl-2-like protein 1 (Homo sapiens) (UniProt Q07817) (assay: inhibitors of Bim-Bcl-XL binding, primary screen, biochemical, multiplexed, bead flow cytometry, human Bcl-XL (AID 1007)). Details: Bim peptide-Bcl-XL binding, fluorescence, at 10 µM, stronger effect = higher value.
Bcl-2-like protein 1 (Homo sapiens), sequence (Q07817 whole entry, looked up): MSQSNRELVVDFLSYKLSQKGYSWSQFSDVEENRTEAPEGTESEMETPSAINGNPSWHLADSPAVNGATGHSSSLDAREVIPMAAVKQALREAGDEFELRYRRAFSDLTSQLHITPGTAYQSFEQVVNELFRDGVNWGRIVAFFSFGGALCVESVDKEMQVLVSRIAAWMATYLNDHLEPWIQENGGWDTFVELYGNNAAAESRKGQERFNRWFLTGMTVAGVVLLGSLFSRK

inhibition, inactive:
COc1ccc(-c2[nH]ncc2CN(C)Cc2cccnc2)c(F)c1 0%
Cc1ccc2c(c1)C1CN(C)CCC1N2S(=O)(=O)c1ccc(Oc2ccc([N+](=O)[O-])cc2)cc1 (configuration not stated) -1%
CS(=O)(=O)N(CC(=O)N/N=C/c1ccccn1)c1ccc(Oc2ccccc2)cc1 -4%
CCOCCCNC(=O)C(=O)NCCCOCC -11%
O=C(COC(=O)Cc1ccc(F)cc1)Nc1cc(S(=O)(=O)N2CCOCC2)ccc1N1CCCC1 -11%
Cc1nc(N2CCC(C)CC2)c2c(C)c(C(=O)Nc3cc(F)ccc3C)sc2n1 -5%
Cc1ccc(C)c(CSc2nc(-c3ccco3)nc3c2c(=O)n(C)c(=O)n3C)c1 -2%
CCN(CC)CCn1c(/N=C/c2cc(Br)ccc2O)nc2ccccc21 -11%
O=[N+]([O-])c1ccccc1Nc1ccc(O)cc1 -5%
Cc1c(C(=O)O)nnn1-c1nonc1N 0%
CN1CCN(C(CNS(=O)(=O)c2cccs2)c2cccnc2)CC1 (configuration not stated) 0%
O=C(Cc1cccs1)N/N=C/c1ccc(OCc2ccccc2)cc1 -4%
O=C(Nc1ccc2oc(-c3ccccc3F)nc2c1)c1ccco1 0%
O=c1c(Cl)c(NCc2ccc(F)cc2Cl)cnn1C12CC3CC(CC(C3)C1)C2 -8%
COC(=O)c1ccc(OCC(O)CN(CCO)CC(O)Cn2ccc3ccccc32)cc1 (configuration not stated) -8%
CCc1ccc(-c2cc(C(=O)NN3CCN(C)CC3)c3ccccc3n2)cc1 -6%
COc1ccc(CCc2nnc(CCC(=O)NCc3cnn(-c4ccccc4C)c3)o2)cc1 0%
Cc1ccc(NC(=O)Cn2cccc2C2=NC(c3ccccc3)CO2)c(C)c1 (configuration not stated) -2%
CC(Sc1nc2c([nH]c3ccccc32)c(=O)n1C)c1ccccc1 (configuration not stated) -6%
O=C(Nc1ccccc1C(=O)N1CCOCC1)c1ccc(Cl)cc1 0%
Cc1nnc(SCC2=C(C(=O)O)N3C(=O)C(NC(=O)Cn4nc(C)c(Cl)c4C)C3SC2)s1 (configuration not stated) -6%
O=C(NC(CC(=O)N1CCN(c2ccccc2)CC1)c1ccccc1)c1ccccc1Cl (configuration not stated) -6%
COc1ccc(NC(=O)COc2ccc(C(=O)OCC(=O)N(C)C3CCS(=O)(=O)C3)cc2OC)cc1 (configuration not stated) -2%
Cn1c(CCC(=O)Nc2ccccc2F)nnc1SCC(=O)Nc1ccccc1Cl -5%
COc1ccc(NC(=O)CC2C(=O)OCC3CCCCN32)cc1Cl (configuration not stated) -4%
O=[N+]([O-])c1cccc(S(=O)(=O)N2CCCCCC2)c1 -7%
CCN1CCC2(CC1)N=C(c1ccc(F)cc1)C(=S)N2C(=O)c1ccc(C)cc1 -10%
Cc1ccc2c(=O)oc(N(C)C)nc2c1 1%
Cc1cc(C)c(C(N)=O)c(Cl)n1 -2%
CCOC(=O)c1ccc(NC(=O)C2CC(=O)Nc3nc4ccccc4n32)cc1 (configuration not stated) 2%
CCn1c(N)c(Br)c(=O)[nH]c1=O -2%
C#Cc1ccc([C@@H]2C=C(C(=O)O)O[C@H](OCCCCO)C2)cc1 -4%
CCN(CC)CC1(O)CCN(C(=O)c2ccc(Cl)c(Cl)c2)CC1 0%
CCC(CC)c1nnc(NC(=O)/C=C/c2ccco2)s1 -8%
O=C(NCc1ccco1)C(=O)c1cn(CC(=O)N2CCCCCC2)c2ccccc12 -2%
COc1ccc(CNC(=O)CCCn2nc(C)c([N+](=O)[O-])c2C)cc1 -4%
O=C(N1CCCC1)C12CC3CC(C1)CC(C(=O)N1CCCC1)(C3)C2 -4%
Cc1ccccc1CN(c1ccc(C(=O)NCC2CCCO2)cc1)S(C)(=O)=O (configuration not stated) -6%
O=C(c1cccc(F)c1)N1CCN(c2ccc([N+](=O)[O-])c3cccnc23)CC1 -4%
COc1cccc(C(=O)N2CCCC(CCC(=O)NCc3ccc(F)c(F)c3)C2)c1 (configuration not stated) -1%
CCOC(=O)CCCNC(=O)COC(=O)c1cc(Br)c(Br)s1 2%
Cc1ccccc1-c1n[nH]c(=S)n1/N=C/c1ccc(-c2ccccc2Br)o1 -1%
CC1CCCC(C)N1/N=C/c1ccccc1OC(F)F (configuration not stated) 2%
O=C1NC(c2ccccc2)CCC1(Cl)Cl (configuration not stated) -5%
O=C(O)CC(SCC(=O)Nc1ccc(Br)cc1)C(=O)O (configuration not stated) -2%
COc1cc(Cl)c(C)cc1NC(=O)COC(=O)c1cc(SC)ccc1Cl -6%
COC(=O)c1ccccc1SC1CC(=O)N(c2cccc(C)c2)C1=O (configuration not stated) -2%
Cc1ccc(NC(=O)Nc2nnc(-c3ccncc3)s2)cc1 -2%
OCCn1c(-c2ccccc2)csc1=Nc1ccccc1 -3%
COc1ccccc1N1CCN(/N=C\C(Br)=C\c2ccccc2)CC1 -1%
Cc1nc2c(C(=O)NCc3cccs3)cnn2c(C)c1Cc1ccc(F)cc1 1%
O=C(CN(c1cccc(Cl)c1)S(=O)(=O)c1ccccc1)NN=C1CCCC1 -1%
CC(C)C(=O)Nc1c(O)c2ccccc2[nH]c1=O -4%
Cc1cc(C(=O)CCl)c(C)n1CC1COc2ccccc2O1 (configuration not stated) 0%
COc1cccc2c(N/N=C/c3ccco3)cc(C)nc12 0%
CCc1ccccc1N1C(=O)C2C3CC(=O)C(c4ccccc43)C2C1=O (configuration not stated) -2%
Cn1nnnc1-c1cc(Cl)cc(Cl)c1 0%
O=C(Oc1ccccc1Cl)c1ccc(N2CCOCC2)c([N+](=O)[O-])c1 3%
COc1ccc(Nc2nc(N)nc(CSC(=S)N3CCC(C)CC3)n2)cc1 20%
CC1CCN(c2ccc(C(=O)Nc3nnc(C4CC4)s3)cc2[N+](=O)[O-])CC1 -12%
NS(=O)(=O)c1cccc(NC(=O)COC(=O)/C=C/c2ccco2)c1 -2%
N#CC1=C(N)Oc2[nH]c(=S)[nH]c(=O)c2C12C(=O)Nc1ccccc12 (configuration not stated) -1%
